Results reported in PubChem BioAssay AID1645853 (Buhrlage Lab, Dana-Farber Cancer Institute and Novartis …, 2021).
Among all 47,000 compounds or so, about 2,000 (4.3%) were called active. Rule as the data show it: active = inhibition above about 30%; inactive = the rest. The sample as a whole holds a higher share of actives than the screen did.

Each compound was assayed against Ubiquitin carboxyl-terminal hydrolase 8 (Homo sapiens) (UniProt P40818) (assay: blocks human USP8 ubiquitin-rhodamine cleavage (AID 1645853)). Conditions: purified USP8, Ub-rhodamine cleavage fluorescence, 30 min; at 20 µM; active compounds read high.
Ubiquitin carboxyl-terminal hydrolase 8 (Homo sapiens), sequence (P40818 whole entry, looked up): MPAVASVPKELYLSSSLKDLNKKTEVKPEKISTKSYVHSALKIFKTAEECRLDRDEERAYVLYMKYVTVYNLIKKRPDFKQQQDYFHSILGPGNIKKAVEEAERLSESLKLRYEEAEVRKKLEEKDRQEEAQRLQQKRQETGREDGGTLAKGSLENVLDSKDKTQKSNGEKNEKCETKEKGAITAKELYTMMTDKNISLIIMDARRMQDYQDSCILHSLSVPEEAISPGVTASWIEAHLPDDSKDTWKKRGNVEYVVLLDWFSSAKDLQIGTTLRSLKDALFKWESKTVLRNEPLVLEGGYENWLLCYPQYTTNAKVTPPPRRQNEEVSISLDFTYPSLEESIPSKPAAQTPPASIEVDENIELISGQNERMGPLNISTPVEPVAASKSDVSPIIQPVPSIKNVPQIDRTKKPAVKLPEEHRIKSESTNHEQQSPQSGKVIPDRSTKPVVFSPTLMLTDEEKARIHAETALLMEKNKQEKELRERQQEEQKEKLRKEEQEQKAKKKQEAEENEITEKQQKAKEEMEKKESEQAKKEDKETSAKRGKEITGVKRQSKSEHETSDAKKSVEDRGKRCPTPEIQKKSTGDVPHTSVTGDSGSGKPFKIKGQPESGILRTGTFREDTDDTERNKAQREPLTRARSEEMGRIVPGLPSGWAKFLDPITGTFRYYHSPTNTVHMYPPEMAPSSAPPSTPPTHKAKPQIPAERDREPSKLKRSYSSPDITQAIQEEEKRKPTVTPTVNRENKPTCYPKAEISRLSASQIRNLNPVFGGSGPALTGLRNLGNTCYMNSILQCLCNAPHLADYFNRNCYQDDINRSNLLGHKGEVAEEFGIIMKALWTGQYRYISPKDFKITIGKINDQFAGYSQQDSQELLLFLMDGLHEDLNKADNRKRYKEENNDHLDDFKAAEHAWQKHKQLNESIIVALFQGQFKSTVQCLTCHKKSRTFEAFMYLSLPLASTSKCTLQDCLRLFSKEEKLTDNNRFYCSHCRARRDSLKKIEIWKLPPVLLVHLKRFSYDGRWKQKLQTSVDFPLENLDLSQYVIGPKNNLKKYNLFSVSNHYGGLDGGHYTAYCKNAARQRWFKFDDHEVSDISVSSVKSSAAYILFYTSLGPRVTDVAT

| SMILES | inhibition |
| --- | --- |
| O=c1c(S(=O)(=O)N2CCCC2)cccn1Cc1cc(=O)n2ccccc2n1 | -4.28% (inactive) |
| CCOC(=O)c1cc(S(=O)(=O)Nc2ccc(OC)c(Cl)c2)cn1C | 11.8% (inactive) |
| Cc1nc(-n2[nH]c(C)c(CC(=O)N3CCOCC3)c2=O)sc1C | 8.41% (inactive) |
| COc1cccc(C(=O)OCc2csc(-c3ccccc3)n2)c1OC | 4.14% (inactive) |
| COc1cc(N2CC[C@@H]3[C@@H](CO[C@H]3CNc3ncccn3)C2)ncn1 | -92.4% (inactive) |
| Cc1cc(C)c2ccc(NC(=O)c3ccco3)nc2n1 | -8.62% (inactive) |
| CC1(C)Cc2c(c(-c3ccco3)nc3sc4c(SCCCc5ccccc5)ncnc4c23)CO1 | 75.7% (active) |
| O=c1[nH]c(-c2ccccn2)nc2c1CCN(Cc1cnn(-c3ccc(F)cc3)c1)C2 | -247% (inactive) |
| Cc1ccc(NC(=O)Cc2sc(Nc3ccc(C)cc3)nc2O)cc1 | 35.4% (active) |
| CC(C)OC(=O)c1cc2c(ccn2-c2ccc(F)cc2)n1Cc1ccccn1 | 64% (active) |
| Cc1ccc(Cc2nnc(C(=O)NC(C)c3ccccc3)o2)cc1 (centres undefined) | 0.117% (inactive) |
| O=c1c(S(=O)(=O)c2cc(F)cc(F)c2)c[nH]c2ccc(F)cc12 | 4.59% (inactive) |
| CN1C(=O)C2(CCN(C(=O)c3ccccc3Cl)C2)c2ccccc21 (centres undefined) | -3.42% (inactive) |
| COc1ccc(NC(=O)c2cc(S(=O)(=O)N3CCCCCC3)cn2C)cc1 | 0.0121% (inactive) |
| Cn1nc(C(=O)Nc2ccc(F)cc2)c(=O)c2ccccc21 | -3.42% (inactive) |
| O=C(CC1C(=O)OCCN1Cc1ccccc1)Nc1cccc(F)c1 (centres undefined) | -10.4% (inactive) |
| COc1ccc(CC(=O)Nc2ccc3c(c2)CCC3)cc1S(=O)(=O)N1CCOCC1 | 0.366% (inactive) |
| Cc1noc(C2(NC(=O)Cc3ccccc3C)CCCCC2)n1 | -1.15% (inactive) |
| CCn1c(-c2ccccc2)c(C(=O)COC(=O)C(NC(=O)c2ccccc2)C(C)C)c2ccccc21 (centres undefined) | 13.1% (inactive) |
| O=C(O)CC1(CC(=O)Nc2ccc(Oc3ccccc3)cc2)CCCC1 | 33% (active) |
| CC(C)(C)NC(=O)CSc1nc2[nH]c(=O)cc(O)c2s1 | -9.23% (inactive) |
| Cc1ccc(Cn2cc(-c3noc(-c4ccccn4)n3)nn2)cc1 | -56.3% (inactive) |
| CN1C[C@H]2C[C@H](C(=O)Nc3ccc4c(c3)OCO4)[C@@H](C1)O2 | 6.94% (inactive) |
| Nn1c(SCC(=O)Nc2ccccc2F)nnc1-c1n[nH]c2c1CCC2 | 7.87% (inactive) |
| O=S(=O)(Nc1cccc(O)c1)c1ccc2oc3ccc(S(=O)(=O)Nc4cccc(O)c4)cc3c2c1 | 9.24% (inactive) |

| SMILES | inhibition |
| --- | --- |
| CCOc1ccc(CNS(=O)(=O)c2cccc(-c3noc(C)n3)c2)cc1OC | -8.47% (inactive) |
| CCCCCCSc1ncnc2c1sc1nc(-c3ccccc3)c3c(c12)CC(C)(C)OC3 | -5.24% (inactive) |
| CN1C(=O)C(C)(C)COc2ccc(NS(=O)(=O)c3ccccc3Cl)cc21 | 0.668% (inactive) |
| CCC(Cc1ccccc1)NS(=O)(=O)c1ccc2c(c1)NC(=O)CS2 (centres undefined) | 3.6% (inactive) |
| O=C(C1CC1)N1CC[C@@H]2Oc3ccccc3S(=O)(=O)N(Cc3ccccc3)[C@H]2CC1 | -86.6% (inactive) |
| CCc1ccccc1NC(=O)CSc1nnc(-c2ccncc2)o1 | 54.3% (active) |
| Cc1ccc(C(=O)N2C[C@@H]3CCN(c4ncccn4)C[C@@H]3C2)cc1 | -16.6% (inactive) |
| Cc1nn2c(S(=O)(=O)Nc3cccc(F)c3C)c(C)nc2s1 | 19.1% (inactive) |
| N#Cc1ccc(NC(=O)Nc2cccn(Cc3ccccc3F)c2=O)cc1 | 96.4% (active) |
| COCCn1cnc2c(-c3ccccc3)cn(CC(=O)NCc3ccccc3)c2c1=O | 0.16% (inactive) |
| Cn1nc(C2CCN(Cc3ccc4c(c3)CC(C)(C)O4)CC2)c2nccnc21 | -31% (inactive) |
| COc1cc(C2CCN(S(=O)(=O)c3cccc(C#N)c3)CC2)on1 | -4.99% (inactive) |
| CCN1CCN(c2nc(F)c3c(c2F)S(=O)(=O)CCN3CC2CCCO2)CC1 (centres undefined) | 25.6% (inactive) |
| O=C1CN(C(=O)CNc2ccccc2N2CCCC2=O)c2ccccc2N1 | 4.28% (inactive) |
| CN1CC(c2nc3ccccc3n2Cc2ccccc2)CC1=O (centres undefined) | -1.18% (inactive) |
| CCC(=O)Nc1nc2cc(NC(=O)c3ccc(OC)cc3)ccc2s1 | 47.8% (active) |
| CCN(C(=O)CSc1nnc(-c2ccncc2)o1)c1ccccc1 | 14.4% (inactive) |
| Clc1ccccc1C1SCC2=Nc3ccccc3CN21 (centres undefined) | -101% (inactive) |
| Nc1nc(N2CCCC2)nc2c1CCN(Cc1ccc3ncccc3c1)C2 | -7.44% (inactive) |
| Clc1cc2nc(N3CCN(c4ccccn4)CC3)c3nncn3c2cc1Cl | 75.6% (active) |
| Cc1ccc(N2CCCS2(=O)=O)cc1NC(=O)Cc1ccc(Cl)cc1 | 15.3% (inactive) |
| Cc1ccc(CSc2nnc(/C=C/c3ccccc3)o2)cc1 | -1.95% (inactive) |
| COc1cccc(NC(=O)Cn2c(-c3ccccc3)nc(C)cc2=O)c1 | 2.3% (inactive) |
| CN(C)S(=O)(=O)N1CCOC(c2cncc(-c3cccc(F)c3)n2)C1 (centres undefined) | -2.26% (inactive) |
| CNc1cncc(C2CCCN2C(=O)Cc2ccc3c(c2)OCO3)n1 (centres undefined) | -1.13% (inactive) |

| SMILES | inhibition |
| --- | --- |
| CCc1ccc(NC(=O)CSc2nc(-c3ccccc3F)nc3cc(=O)[nH]n23)cc1 | -16% (inactive) |
| O=[N+]([O-])c1ccc(S(=O)(=O)N2CCN(c3nc4ccccc4s3)CC2)cc1 | -0.0867% (inactive) |
| O=C(CCc1csc(NC(=O)c2ccc(=O)[nH]c2)n1)NCCc1c[nH]c2ccccc12 | 62.3% (active) |
| O=C(Cc1ccc(Cl)cc1)NCC(=O)Nc1nc2ccccc2[nH]1 | -1.55% (inactive) |
| COc1ccc(-c2csc(N)n2)c(O)c1 | 3.16% (inactive) |
| COc1cccc(S(=O)(=O)N2CCC(c3nccc(C)n3)C2)c1 (centres undefined) | 0.292% (inactive) |
| COc1ccc(NC(=O)CSc2ncccc2C(=O)N2CCC(Cc3ccccc3)CC2)cc1OC | -0.608% (inactive) |
| O=C(Nc1ccc2c(c1)OCO2)N1CCCCCC1 | 5.28% (inactive) |
| COc1ccccc1NS(=O)(=O)c1ccc2oc(Nc3ccc(Cl)c(C(F)(F)F)c3)nc2c1 | -24.6% (inactive) |
| O=C(Cc1csc(NC(=O)c2ccc(=O)[nH]c2)n1)NCc1ccco1 | -11.3% (inactive) |
| CN1C(=O)C(C)(C)COc2ccc(NS(=O)(=O)c3cccc(F)c3)cc21 | 11.7% (inactive) |
| COc1ccccc1CN1C(=O)c2cc3occc3n2CC1(C)C(=O)NC1CCCCC1 (centres undefined) | 13.4% (inactive) |
| Cc1ccc(-c2nn(-c3ccccc3)cc2CNCc2cccnc2)cc1 | -268% (inactive) |
| COc1ccc(N2CC(c3nnc(NC(=O)CCc4ccccc4)s3)CC2=O)cc1 (centres undefined) | 43.3% (active) |
| Nc1ccccc1-c1nnc(Cc2ccccc2)c(=O)[nH]1 | -0.271% (inactive) |
| CCCNc1cc(N2CCCC(CCC(=O)N3CCC(C)CC3)C2)ncn1 (centres undefined) | -110% (inactive) |
| CCc1nnsc1C(=O)N1CCOC(c2cccc(N(C)C)n2)C1 (centres undefined) | 11.8% (inactive) |
| Cc1ccc(N2CC(c3nnc(NC(=O)CCCc4ccccc4)s3)CC2=O)cc1 (centres undefined) | -58.7% (inactive) |
| CC(C)Cc1cc(-c2nn3c(-c4ccccc4Cl)nnc3s2)n[nH]1 | -0.275% (inactive) |
| CC1CN(C(=O)c2ccc(-n3cccn3)c(C#Cc3ccccn3)c2)CC(C)O1 (centres undefined) | -93.1% (inactive) |
| Cc1cc(C)cc(NC(=O)c2cnc3sc4c(n3c2=O)CCCC4)c1 | 3.8% (inactive) |
| COc1cccc(-c2noc(CN3CCCC3c3cc(OC)ccc3OC)n2)c1 (centres undefined) | -12.7% (inactive) |
| Cc1nnc2ccc(-c3ccc(NC(=O)c4ccc(Br)o4)cc3)nn12 | 65.6% (active) |
| CC(c1ccccc1)n1c(CCCNC(=O)C2CCCCC2)nc2ccccc21 (centres undefined) | -8.43% (inactive) |
| CCCCN(C)c1ccc2nnc(CCc3nc(-c4cc(OC)cc(OC)c4)no3)n2n1 | 84.8% (active) |

| SMILES | inhibition |
| --- | --- |
| Cc1nc(C2CCN(C(=O)Cc3ccc(F)cc3)CC2)ncc1C(N)=O | 0.65% (inactive) |
| Cc1ccc(N2C(=O)CN(S(=O)(=O)c3ccccc3)CC2(C)C(=O)NCCC(C)C)cc1C (centres undefined) | 6.01% (inactive) |
| Cc1nonc1C(=O)NCC(=O)N1Cc2ccccc2OC2(CCOCC2)C1 | 20.5% (inactive) |
| O=S(=O)(Nc1ccc(N2CCOCC2)cc1)c1cccc2cccnc12 | -35.6% (inactive) |
| COc1cccc(-n2c(=O)[nH]c3c(C(N)=O)nc(-c4ccccn4)nc32)c1 | -282% (inactive) |
| Cc1ccc(Cn2cc(-c3noc(-c4ccc[nH]4)n3)nn2)cc1 | 35.7% (active) |
| Cn1nnnc1-c1cc(Cl)cc(Cl)c1 | -13.4% (inactive) |
| CCOc1ccccc1NC(=O)Cc1cccs1 | 31.3% (active) |
| Cc1ccc(-n2c(C)nnc2SCC(=O)NC2CC2)cc1 | 1.76% (inactive) |
| COc1ccccc1CNC(=O)c1ccc(Cl)c(S(=O)(=O)N2CCCC2)c1 | -5.09% (inactive) |
| C[C@H](NC(=O)Cc1ccc(Cl)cc1)C(=O)N1CCC2(CC1)NCCc1[nH]cnc12 | 21.2% (inactive) |
| COc1ccc(NC(=O)Cc2noc(-c3cccc(OC)c3)n2)cc1 | 50.5% (active) |
| Cc1ccc(NC(=O)CCn2cnc3c2c(=O)n(C)c(=O)n3C)cc1 | -3.63% (inactive) |
| COc1cccc(C2c3[nH]c4ccccc4c3C[C@@H]3C(=O)N(Cc4ccc5c(c4)OCO5)CC(=O)N23)c1 (some centres undefined) | 13.4% (inactive) |
| O=C(NCCC(=O)N1CCC2(CC1)NCCc1[nH]cnc12)c1ccc(-c2ccccc2)cc1 | 34.7% (active) |
| Cc1cc2c(cc1CNC(=O)c1ccc3c(c1)CC(C)O3)OCCCO2 (centres undefined) | -4.91% (inactive) |
| COc1cccc(-c2cc3c(=O)n(Cc4nc(-c5ccccc5C)no4)ccn3n2)c1 | 0.201% (inactive) |
| COc1cccc(NC(=O)Nc2nccn(-c3ccccc3)c2=O)c1 | 5.06% (inactive) |
| COc1cccc(CNC(=O)c2ccc3c(=O)nc4c(-c5ccccc5)n[nH]n4c3c2)c1 | 71.8% (active) |
| COc1ccc(-c2noc(CN(C3CCCCC3)S(=O)(=O)c3ccc(OC)cc3)n2)cc1 | 14% (inactive) |
| COc1cccc(CNC(=O)Cn2cnc(S(=O)(=O)N3CCCC3)c2)c1 | 19% (inactive) |
| Cc1cc(=O)n(CC(=O)Nc2ccc3c(c2)OCO3)c2c1c(-c1ccccc1)nn2-c1ccccc1 | 67.9% (active) |
| CCc1nnc2ccc(S(=O)(=O)N(CC)c3ccccc3)cn12 | -281% (inactive) |
| Cc1ccc(S(=O)(=O)Oc2cccnc2)c(C)c1F | 10.5% (inactive) |
